Common to all, as to assay: DAPPL (digital affinity profiling via proximity ligation, sequencing); 10 mM Tris-HCl pH 7.5, 50 mM NaCl, 1 mM DTT, 4% glycerol, room temperature, 30 min; GST-TFs on glutathione beads, 16-mer random dsDNA library, 0.1% formaldehyde crosslink after washing; high values mean tight binding
What all share (settings): protein: recombinant; tags: N-terminal GST; dsDNA, one strand shown

For one test, the target named is T1, FLI1 (Homo sapiens, UniProt Q01543 1-452).
T1 sequence: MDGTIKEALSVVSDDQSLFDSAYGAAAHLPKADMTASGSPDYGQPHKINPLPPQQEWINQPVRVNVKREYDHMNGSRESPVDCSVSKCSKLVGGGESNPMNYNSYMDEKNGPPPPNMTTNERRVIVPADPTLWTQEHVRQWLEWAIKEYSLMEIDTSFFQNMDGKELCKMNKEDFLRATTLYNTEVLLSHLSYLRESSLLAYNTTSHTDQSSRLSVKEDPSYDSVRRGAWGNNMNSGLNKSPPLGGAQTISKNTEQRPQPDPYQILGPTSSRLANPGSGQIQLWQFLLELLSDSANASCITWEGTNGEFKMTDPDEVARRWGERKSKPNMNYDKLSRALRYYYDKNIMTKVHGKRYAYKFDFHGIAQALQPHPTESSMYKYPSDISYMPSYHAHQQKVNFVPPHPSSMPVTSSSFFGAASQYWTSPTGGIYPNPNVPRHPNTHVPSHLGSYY
In short, it runs like this: (§1)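 Sequencing on an Illumina NextSeq500 followed washing, crosslinking with 0.1% formaldehyde, proximity ligation (BsaI/T4 ligase, 1 h, 37 °C) and PCR amplification of pools that had been incubated for 30 min at room temperature with 200 nmole of a random double-stranded 16-mer DNA library in Tris/NaCl/DTT/glycerol buffer. Each pool held DNA-barcoded human transcription factors, expressed in yeast as GST fusions and captured on glutathione beads, plus a tag-only sample. Binding signal is a hexamer's read frequency for a factor divided by its frequency in the tag-only sample.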

The target of another test is T2, ELK1 (Homo sapiens, UniProt P19419 1-428).
T2 sequence: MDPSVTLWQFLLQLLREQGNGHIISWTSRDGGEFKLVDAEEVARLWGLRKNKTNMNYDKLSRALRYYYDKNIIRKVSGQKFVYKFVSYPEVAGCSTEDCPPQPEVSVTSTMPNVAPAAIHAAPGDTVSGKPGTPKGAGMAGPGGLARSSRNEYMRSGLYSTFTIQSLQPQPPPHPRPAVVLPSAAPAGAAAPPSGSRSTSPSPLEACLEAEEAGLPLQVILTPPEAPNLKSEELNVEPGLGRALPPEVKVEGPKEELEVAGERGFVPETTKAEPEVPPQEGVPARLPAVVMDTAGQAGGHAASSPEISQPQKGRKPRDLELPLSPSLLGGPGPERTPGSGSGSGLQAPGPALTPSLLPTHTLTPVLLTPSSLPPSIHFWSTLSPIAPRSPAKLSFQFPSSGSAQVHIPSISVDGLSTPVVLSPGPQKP
The method in brief: as §1

The target in the next test is T3, GABPA (Homo sapiens, UniProt Q06546 1-454).
T3 sequence: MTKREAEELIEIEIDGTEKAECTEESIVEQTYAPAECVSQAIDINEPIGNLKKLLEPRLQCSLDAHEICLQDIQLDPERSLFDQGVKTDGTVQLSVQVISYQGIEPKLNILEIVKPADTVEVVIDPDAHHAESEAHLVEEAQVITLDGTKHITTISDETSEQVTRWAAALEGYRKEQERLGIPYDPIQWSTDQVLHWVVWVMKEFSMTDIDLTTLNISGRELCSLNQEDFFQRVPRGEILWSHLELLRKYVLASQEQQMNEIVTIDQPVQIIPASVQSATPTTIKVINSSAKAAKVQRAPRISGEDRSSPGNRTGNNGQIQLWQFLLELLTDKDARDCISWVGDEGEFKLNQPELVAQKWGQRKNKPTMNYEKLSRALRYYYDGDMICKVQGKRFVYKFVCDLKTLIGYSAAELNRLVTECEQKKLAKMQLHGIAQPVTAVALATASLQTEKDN
The method in brief: as §1

The next test has as its target T4, ERG (Homo sapiens, UniProt P11308 1-479).
T4 sequence: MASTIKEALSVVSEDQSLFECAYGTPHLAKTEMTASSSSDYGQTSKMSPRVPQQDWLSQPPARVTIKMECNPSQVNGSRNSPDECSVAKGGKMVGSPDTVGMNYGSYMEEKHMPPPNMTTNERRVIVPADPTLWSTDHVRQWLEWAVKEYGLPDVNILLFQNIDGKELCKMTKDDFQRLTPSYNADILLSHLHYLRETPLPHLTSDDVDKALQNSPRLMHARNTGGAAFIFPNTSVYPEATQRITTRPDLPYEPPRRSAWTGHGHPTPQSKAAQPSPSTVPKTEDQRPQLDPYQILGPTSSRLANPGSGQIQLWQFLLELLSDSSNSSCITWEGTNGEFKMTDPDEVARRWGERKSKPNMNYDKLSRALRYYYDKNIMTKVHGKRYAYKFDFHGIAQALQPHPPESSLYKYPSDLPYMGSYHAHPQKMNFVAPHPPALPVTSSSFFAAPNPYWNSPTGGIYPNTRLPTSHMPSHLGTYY
The method in brief: as §1

The next test has as its target ELF1 (Homo sapiens, UniProt P32519 1-619). In short, it runs like this: as §1
The next test deals with T5, EHF (Homo sapiens, UniProt Q9NZC4 1-300).
T5 sequence: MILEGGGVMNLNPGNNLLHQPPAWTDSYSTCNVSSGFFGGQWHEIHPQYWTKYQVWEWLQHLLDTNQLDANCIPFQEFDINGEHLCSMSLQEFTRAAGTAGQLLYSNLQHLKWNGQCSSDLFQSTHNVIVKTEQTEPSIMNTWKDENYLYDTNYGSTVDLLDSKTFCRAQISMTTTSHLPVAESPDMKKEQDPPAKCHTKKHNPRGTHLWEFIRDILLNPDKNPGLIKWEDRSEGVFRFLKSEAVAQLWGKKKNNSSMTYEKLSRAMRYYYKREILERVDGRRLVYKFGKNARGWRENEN
In short, it runs like this: as §1

The target in another test is SPI1 (Homo sapiens, UniProt P17947 1-270). The method in brief:
as §1

For the next test, the target named is SPIB (Homo sapiens, UniProt Q01892 1-262). The method in brief: as §1
Chain of SPIB (Q01892 whole entry): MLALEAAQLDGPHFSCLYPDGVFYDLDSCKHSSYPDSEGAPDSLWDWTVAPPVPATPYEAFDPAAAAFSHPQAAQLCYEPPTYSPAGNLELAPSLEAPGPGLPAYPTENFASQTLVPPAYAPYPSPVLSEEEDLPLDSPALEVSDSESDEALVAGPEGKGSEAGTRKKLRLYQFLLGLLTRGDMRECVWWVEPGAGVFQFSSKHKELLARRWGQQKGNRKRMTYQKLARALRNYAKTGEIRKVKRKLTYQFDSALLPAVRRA
The target of a further test is T6, ELK3 (Homo sapiens, UniProt P41970 1-407).
T6 sequence: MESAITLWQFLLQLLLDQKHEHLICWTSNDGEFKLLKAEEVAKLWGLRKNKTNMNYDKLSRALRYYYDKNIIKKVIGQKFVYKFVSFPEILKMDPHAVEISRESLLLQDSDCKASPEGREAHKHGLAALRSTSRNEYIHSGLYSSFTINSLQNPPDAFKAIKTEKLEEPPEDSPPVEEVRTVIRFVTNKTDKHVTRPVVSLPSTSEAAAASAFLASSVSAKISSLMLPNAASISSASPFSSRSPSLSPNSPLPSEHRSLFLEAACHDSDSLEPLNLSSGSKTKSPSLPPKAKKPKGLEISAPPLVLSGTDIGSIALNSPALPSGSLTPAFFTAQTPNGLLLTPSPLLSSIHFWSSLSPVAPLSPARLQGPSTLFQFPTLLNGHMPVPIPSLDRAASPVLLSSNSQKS
In short, it runs like this:
as §1

The target in another test is T7, FEV (Homo sapiens, UniProt Q99581 1-238).
T7 sequence: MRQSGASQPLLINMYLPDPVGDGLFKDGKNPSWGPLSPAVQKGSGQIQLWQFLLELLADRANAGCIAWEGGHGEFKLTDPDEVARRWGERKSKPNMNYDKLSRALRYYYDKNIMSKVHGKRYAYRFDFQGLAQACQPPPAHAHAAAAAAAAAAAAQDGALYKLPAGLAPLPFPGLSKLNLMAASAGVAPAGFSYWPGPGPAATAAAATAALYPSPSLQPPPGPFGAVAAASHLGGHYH
The method in brief: as §1

The target of the next test is ETV5 (Homo sapiens, UniProt P41161 1-510). In short, it runs like this: as §1
Chain of ETV5 (P41161 whole entry): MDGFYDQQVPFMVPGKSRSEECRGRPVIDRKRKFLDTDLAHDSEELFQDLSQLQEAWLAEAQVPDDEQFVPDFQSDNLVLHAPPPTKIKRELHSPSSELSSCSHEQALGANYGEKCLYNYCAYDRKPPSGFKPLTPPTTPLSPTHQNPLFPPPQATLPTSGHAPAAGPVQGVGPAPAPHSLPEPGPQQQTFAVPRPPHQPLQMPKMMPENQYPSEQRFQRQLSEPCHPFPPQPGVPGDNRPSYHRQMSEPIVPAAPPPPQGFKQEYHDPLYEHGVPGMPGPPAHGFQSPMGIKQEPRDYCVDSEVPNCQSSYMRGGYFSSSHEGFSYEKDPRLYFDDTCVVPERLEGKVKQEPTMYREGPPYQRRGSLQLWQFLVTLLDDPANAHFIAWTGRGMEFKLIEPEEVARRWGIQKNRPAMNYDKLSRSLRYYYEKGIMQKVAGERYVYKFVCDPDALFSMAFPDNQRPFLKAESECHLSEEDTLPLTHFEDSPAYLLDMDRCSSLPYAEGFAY
For the next test, the target named is T8, SPIC (Homo sapiens, UniProt Q8N5J4 1-248).
T8 sequence: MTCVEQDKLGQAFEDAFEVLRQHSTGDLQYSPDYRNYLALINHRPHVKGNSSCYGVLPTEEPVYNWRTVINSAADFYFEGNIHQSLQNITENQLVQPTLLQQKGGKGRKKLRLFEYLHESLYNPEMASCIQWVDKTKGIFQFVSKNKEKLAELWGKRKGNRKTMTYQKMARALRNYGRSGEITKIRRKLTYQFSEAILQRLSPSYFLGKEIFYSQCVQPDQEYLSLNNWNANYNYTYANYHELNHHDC
In short, it runs like this: as §1

The target in a further test is ELF4 (Homo sapiens, UniProt Q99607 1-663). The method in brief: as §1
Chain of ELF4 (Q99607 whole entry): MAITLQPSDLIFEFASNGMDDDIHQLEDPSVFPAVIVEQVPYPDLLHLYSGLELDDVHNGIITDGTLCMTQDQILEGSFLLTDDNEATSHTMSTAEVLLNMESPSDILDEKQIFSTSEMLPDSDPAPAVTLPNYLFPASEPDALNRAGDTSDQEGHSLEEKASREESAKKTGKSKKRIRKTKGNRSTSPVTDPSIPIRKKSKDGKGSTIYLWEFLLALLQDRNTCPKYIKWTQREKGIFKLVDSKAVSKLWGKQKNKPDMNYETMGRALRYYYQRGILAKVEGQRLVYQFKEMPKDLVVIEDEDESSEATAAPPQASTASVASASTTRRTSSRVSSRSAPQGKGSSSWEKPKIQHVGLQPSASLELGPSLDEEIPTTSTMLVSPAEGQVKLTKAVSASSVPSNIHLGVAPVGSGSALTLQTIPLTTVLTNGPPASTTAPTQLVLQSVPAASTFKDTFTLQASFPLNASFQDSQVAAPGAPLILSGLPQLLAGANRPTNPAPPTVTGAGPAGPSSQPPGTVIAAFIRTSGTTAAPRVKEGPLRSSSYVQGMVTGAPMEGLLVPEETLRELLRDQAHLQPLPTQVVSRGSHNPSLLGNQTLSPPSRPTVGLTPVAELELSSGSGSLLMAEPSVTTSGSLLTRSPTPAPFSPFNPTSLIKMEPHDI
For the next test, the target named is T9, ELK4 (Homo sapiens, UniProt P28324-2 1-405).
T9 sequence: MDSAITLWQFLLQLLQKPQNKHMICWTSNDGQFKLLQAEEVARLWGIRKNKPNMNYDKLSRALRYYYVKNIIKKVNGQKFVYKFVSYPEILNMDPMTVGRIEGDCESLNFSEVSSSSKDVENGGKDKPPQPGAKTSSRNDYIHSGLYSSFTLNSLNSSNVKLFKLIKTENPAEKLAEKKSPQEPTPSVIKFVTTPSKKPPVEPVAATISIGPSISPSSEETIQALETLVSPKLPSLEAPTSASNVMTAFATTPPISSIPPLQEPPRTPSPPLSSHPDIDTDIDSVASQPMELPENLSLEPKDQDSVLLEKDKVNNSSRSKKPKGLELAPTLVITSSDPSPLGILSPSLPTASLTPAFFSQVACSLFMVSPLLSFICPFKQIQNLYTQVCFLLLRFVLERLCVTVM
The method in brief:
as §1

In a further test the target is T10, ETV2 (Homo sapiens, UniProt O00321 1-342).
T10 sequence: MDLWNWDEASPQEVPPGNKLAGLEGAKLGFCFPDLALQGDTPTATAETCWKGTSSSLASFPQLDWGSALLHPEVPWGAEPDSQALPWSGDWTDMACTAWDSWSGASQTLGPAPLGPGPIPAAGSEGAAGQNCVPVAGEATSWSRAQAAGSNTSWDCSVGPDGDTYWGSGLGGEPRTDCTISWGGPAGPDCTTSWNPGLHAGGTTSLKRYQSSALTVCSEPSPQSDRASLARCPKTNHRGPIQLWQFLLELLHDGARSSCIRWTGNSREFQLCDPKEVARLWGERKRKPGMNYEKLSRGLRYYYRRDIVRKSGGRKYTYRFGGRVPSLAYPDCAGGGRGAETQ
The method in brief:
as §1

The target of the next test is T11, ELF3 (Homo sapiens, UniProt P78545 1-371).
T11 sequence: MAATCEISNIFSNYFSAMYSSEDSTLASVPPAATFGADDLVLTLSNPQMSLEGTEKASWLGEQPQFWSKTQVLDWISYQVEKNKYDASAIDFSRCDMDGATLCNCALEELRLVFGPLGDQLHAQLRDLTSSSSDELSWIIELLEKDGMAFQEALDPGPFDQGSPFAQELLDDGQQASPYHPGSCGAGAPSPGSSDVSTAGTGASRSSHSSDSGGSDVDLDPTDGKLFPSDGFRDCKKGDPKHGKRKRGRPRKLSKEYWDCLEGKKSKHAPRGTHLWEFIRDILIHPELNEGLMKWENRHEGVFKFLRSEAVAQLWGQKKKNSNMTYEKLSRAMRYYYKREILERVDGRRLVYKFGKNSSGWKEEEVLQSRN
In short, it runs like this: as §1

Another test addresses ETV1 (Homo sapiens, UniProt P50549 1-477). In short, it runs like this: as §1

From article PMC7862700, “An all-to-all approach to the identification of sequence-specific readers for epigenetic DNA modifications on cytosine” come the findings set out here.

Chain of ETV1 (P50549 whole entry): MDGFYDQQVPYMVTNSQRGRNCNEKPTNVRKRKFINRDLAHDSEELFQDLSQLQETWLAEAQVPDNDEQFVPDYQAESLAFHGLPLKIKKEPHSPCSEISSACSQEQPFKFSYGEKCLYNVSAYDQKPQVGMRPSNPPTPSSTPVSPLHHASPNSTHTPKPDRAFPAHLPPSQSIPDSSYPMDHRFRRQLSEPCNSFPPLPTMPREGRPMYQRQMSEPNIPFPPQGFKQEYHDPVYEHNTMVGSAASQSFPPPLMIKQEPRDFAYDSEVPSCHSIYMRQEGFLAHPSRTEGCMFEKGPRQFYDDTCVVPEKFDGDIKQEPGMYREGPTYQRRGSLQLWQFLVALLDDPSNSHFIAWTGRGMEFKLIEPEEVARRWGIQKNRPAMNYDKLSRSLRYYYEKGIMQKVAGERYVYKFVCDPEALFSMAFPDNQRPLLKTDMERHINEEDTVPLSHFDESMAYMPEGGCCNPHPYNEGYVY
Chain of ELF1 (P32519 whole entry): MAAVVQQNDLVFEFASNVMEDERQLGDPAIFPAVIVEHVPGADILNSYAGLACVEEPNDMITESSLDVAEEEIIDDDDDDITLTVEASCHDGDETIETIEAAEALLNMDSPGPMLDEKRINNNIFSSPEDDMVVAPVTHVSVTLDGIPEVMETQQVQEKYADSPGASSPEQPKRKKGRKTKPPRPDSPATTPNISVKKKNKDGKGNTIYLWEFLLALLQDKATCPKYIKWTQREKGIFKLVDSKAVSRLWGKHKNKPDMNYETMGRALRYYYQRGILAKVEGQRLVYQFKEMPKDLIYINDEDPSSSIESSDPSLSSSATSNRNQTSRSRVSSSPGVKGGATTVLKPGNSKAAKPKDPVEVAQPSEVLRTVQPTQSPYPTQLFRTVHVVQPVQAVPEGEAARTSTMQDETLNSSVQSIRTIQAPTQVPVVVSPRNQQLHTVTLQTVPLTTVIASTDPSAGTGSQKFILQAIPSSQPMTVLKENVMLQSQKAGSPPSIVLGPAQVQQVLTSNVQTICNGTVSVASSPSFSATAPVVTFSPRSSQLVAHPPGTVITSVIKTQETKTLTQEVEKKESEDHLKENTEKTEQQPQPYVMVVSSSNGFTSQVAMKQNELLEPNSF

For TACAAC, the binding signal was 1.16 fold enrichment (6-mer frequency, TF over GST control) in the test with FLI1; 1.17 fold enrichment (6-mer frequency, TF over GST control) in the test with ELK1; 1.16 fold enrichment (6-mer frequency, TF over GST control) in the test with GABPA; 1.14 fold enrichment (6-mer frequency, TF over GST control) in the test with ERG; 1.16 fold enrichment (6-mer frequency, TF over GST control) in the test with ELF1; 1.14 fold enrichment (6-mer frequency, TF over GST control) with EHF. Besides, the binding signal was 1.08 fold enrichment (6-mer frequency, TF over GST control) in the test with SPI1; 1.18 fold enrichment (6-mer frequency, TF over GST control) in the test with SPIB; 1.23 fold enrichment (6-mer frequency, TF over GST control) with ELK3; 1.17 fold enrichment (6-mer frequency, TF over GST control) with FEV; 1.13 fold enrichment (6-mer frequency, TF over GST control) in the test with ETV5; 1.22 fold enrichment (6-mer frequency, TF over GST control) in the test with SPIC. Also, the binding signal with ELF4 was 1.11 fold enrichment (6-mer frequency, TF over GST control); with ELK4, 1.07 fold enrichment (6-mer frequency, TF over GST control); with ETV2 it was 1.09 fold enrichment (6-mer frequency, TF over GST control); in the test with ELF3 it was 1.02 fold enrichment (6-mer frequency, TF over GST control); with ETV1, 1.13 fold enrichment (6-mer frequency, TF over GST control).
